Data taken from PubChem BioAssay (NCATS).
Results filed as inconclusive are left out. Calls of active or inactive are those of the source. Calls follow the shape of the dose curve; as a rule, active = well fitted inhibition curve with a large enough effect; inconclusive = small, poorly fitted or top-dose-only effect; inactive = flat fitted curve, though single readings scatter.

Assays:
NIH3T3 [1] = assay: Cytotoxic Profiling of Annotated Libraries Using Quantitative High-Throughput Screening (AID 1296008); details: Five cell lines viability, CellTiter-Glo ATP luminescence, 48-72 h; max response: active compounds read low
Procedure, shortened: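 Cytotoxicity was measured as CellTiter-Glo ATP luminescence, read after 10 min at room temperature. Compound treatment of the cells lasted 48 or 72 hr at 37 degrees Celsius in a qHTS format.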

HACAT = assay: qHTS assay to identify novel small-molecules to repurpose for Merkel cell carcinoma treatment (AID 1296009); details: MCC and control cell lines, CellTiter-Glo viability, 72 h; series mostly up to 44.8 µM
Procedure, shortened: (§1)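 Cell viability measured by CellTiter-Glo following 72 hr compound treatment at 37 degree celsius, with NPC and MIPE libraries tested in 8- and 11-point concentration series.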

HEK293T = assay: as above; details: MCC and control cell lines, CellTiter-Glo viability, 72 h; at 44.8 µM (top of the series) unless noted
Procedure, shortened: as §1

NIH3T3 [2] = assay: as above; details: MCC and control cell lines, CellTiter-Glo viability, 72 h; at 44.8 µM (top of the series) unless noted
Procedure, shortened: as §1

MCC-13 = assay: as above; details: MCC and control cell lines, CellTiter-Glo viability, 72 h; series mostly up to 46 µM
Procedure, shortened: as §1

MCC-26 = assay: as above; details: MCC and control cell lines, CellTiter-Glo viability, 72 h; series mostly up to 46 µM
Procedure, shortened: as §1

MKL-1 = assay: as above; details: MCC and control cell lines, CellTiter-Glo viability, 72 h; series mostly up to 46 µM
Procedure, shortened: as §1

MKL-2 = assay: as above; details: MCC and control cell lines, CellTiter-Glo viability, 72 h; series mostly up to 46 µM
Procedure, shortened: as §1

UISO = assay: as above; details: MCC and control cell lines, CellTiter-Glo viability, 72 h; series mostly up to 46 µM
Procedure, shortened: as §1

WaGa = assay: as above; details: MCC and control cell lines, CellTiter-Glo viability, 72 h; series mostly up to 46 µM
Procedure, shortened: as §1
% is scaled to controls: 0 for no effect and ±100 for the full control effect.
Also: nearly all actives have a fitted effect of over 60% in size.

C/C=C/C1=CC2=C(CO1)C(=O)C(C)(O)C(OC(=O)c1c(C)cc(OC)cc1O)C2 (centres undefined)
inactive: max response (NIH3T3 [1]) -6.89% | Potency (HACAT)

C=CC(C)(C)c1[nH]c2cc3c(cc2c1CC1NC(=O)C2CCCN2C1=O)C=CC(C)(C)O3 (centres undefined)
inactive: outcome (NIH3T3 [1]) | Potency (HACAT) | outcome (HEK293T) inactive [at 17.4 µM] | outcome (NIH3T3 [2]) inactive [at 17.4 µM]

CC(=O)O[C@H]1CC[C@@]2(C)C(CC[C@@H](C)[C@]23Cc2c(O)cc4c(c2O3)CN([C@@H](CCC(=O)O)C(=O)O)C4=O)C1(C)C (some centres undefined)
inactive: max response (NIH3T3 [1]) 2.49% | Potency (HACAT)

Cc1cc(C(=O)Nc2cccc(C(=O)Nc3cccc(C(F)(F)F)c3)c2)on1
inactive: max response (NIH3T3 [1]) -17% | Potency (HACAT)

O=C(/C=C/c1ccccc1)OC[C@]12O[C@H]1[C@@H](O)[C@@H]1C=CO[C@@H](O[C@@H]3O[C@H](CO)[C@@H](O)[C@H](O)[C@H]3O)[C@@H]12
inactive: outcome (NIH3T3 [1]) | Potency (HACAT) | outcome (HEK293T) inactive [at 17.4 µM] | outcome (NIH3T3 [2]) inactive [at 17.4 µM]

O=C(O)C1CN(Cc2ccc(-c3nc4cc(Cc5ccccc5F)ccc4s3)c(F)c2)C1
inactive: max response (NIH3T3 [1]) 3.31% | outcome (HACAT) inactive [at 9.27 µM]

CC(=O)O[C@@H]1[C@H](O[C@@H]2O[C@@H](CO)[C@H](O)[C@H]2O)[C@@H](O[C@@H]2O[C@@H](C)[C@H](O[C@@H]3OC[C@@H](O)[C@H](O)[C@H]3O)[C@@H](O)[C@H]2O)[C@H](OC(=O)[C@]23CCC(C)(C)C[C@H]2C2=CCC4[C@@]5(C)CC[C@H](O[C@@H]6O[C@H](C(=O)O)[C@@H](O)[C@H](O)[C@H]6O[C@@H]6O[C@H](CO)[C@H](O)[C@H](O)[C@H]6O)[C@@](C)(C=O)C5CC[C@@]4(C)[C@]2(C)CC3)O[C@@H]1C (some centres undefined)
inactive: max response (NIH3T3 [1]) 4.82% | outcome (HACAT) inactive [at 9.27 µM]

Cc1cc(NC(=O)Nc2ccc(F)c(F)c2)n(-c2ccccc2)n1
inactive: max response (NIH3T3 [1]) -11% | Potency (HACAT)

COc1ccc(-n2[nH]c(=O)c3[nH]c4cc(Cl)ccc4c(=O)c3c2=O)c(C)c1
inactive: max response (NIH3T3 [1]) 4.85% | Potency (HACAT) | outcome (HEK293T)

O=C(O)c1c(O)c(-c2ccccc2)nc2ccccc12
inactive: outcome (NIH3T3 [1]) | Potency (HACAT) | outcome (MCC-13) | outcome (MCC-26) | Potency (MKL-1) | Potency (MKL-2) | outcome (NIH3T3 [2]) | Potency (UISO) | Potency (WaGa)

COc1c2cc(c(O)c1OC)-c1cc(ccc1O)CCC(O)CCCC2 (centres undefined)
inactive: max response (NIH3T3 [1]) -1.69% | Potency (HACAT)
